Reference: PubChem BioAssay (EPA / NIEHS)
Where “and” joins values, the source holds several entries; their conditions need not be identical. Equal values may be shown once. Calls of active or inactive are those of the source. Rule for the calls: active = hit-call score of the fitted dose curve at least 0.9, where 1 is the maximum; inactive = score below 0.9.

Test: BSK_SAg_PBMCCytotoxicity: PBMC Cytotoxicity Assessment in the BioMAP Diversity Plus: SAg Assay (AID 2283093);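 note: fitted both ways against DMSO so a hit may be loss or gain of signal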
Conditions: primary human HUVEC with PBMC
Method: BSK_SAg is a cell-based, multiplexed-readout assay that uses umbilical vein endothelium and peripheral blood mononuclear cells, a human vascular primary cell co-culture, with measurements taken at 24 hours after chemical dosing in a 96-well plate.BSK_SAg_PBMCCytotoxicity is an assay component measured in the BSK_SAg assay. It measures Alamar blue related to cell death using Alamar Blue Reduction technology.Data from the assay component BSK_SAg_PBMCCytotoxicity was analyzed into 1 assay endpoint. This assay endpoint, BSK_SAg_PBMCCytotoxicity, was analyzed with bidirectional fitting relative to DMSO as the negative control and baseline of activity. Using a type of viability reporter, gain or loss-of-signal activity can be used to understand changes in the viability. Furthermore, this assay endpoint can be referred to as a secondary readout, because this assay has produced multiple assay endpoints where this one serves a viability function. To generalize the intended target to other relatable targets, this assay endpoint is annotated to the cell cycle intended target family, where the subfamily is cytotoxicity.
The levels of cell surface (or secreted, indicated by the prefix "s") biomarker endpoints were measured by ELISA. Overt cytotoxicity to cells in confluent adherent cultures (all systems other than the BT system) was assessed by measuring total protein levels using sulforhodamine B (SRB) staining in parallel cultures at the time of biomarker measurements, indicated as SRB endpoints. For proliferation assays for adherent cell types, individual cell types are cultured at sub-confluence and relative cell numbers quantified by SRB staining at time points optimized for each system (48 h: 3C and CASM3C systems; 72 h: BT and HDF3CGF systems; 96 h: SAg system). SRB was performed by staining cells with 0.1% SRB after fixation with 10% TCA and reading wells at 560 nm.Viability and proliferation of PBMC (T cells) was quantified by Alamar Blue reduction for the SAg and BT systems. For PBMC viability (referred to as PBMC Cytotoxicity within the assay endpoint names), cells were plated (75,000/well in a 96-well plate) and then chemical samples added for 1 h before addition of activators, SEB and TSST-1 (20 ng/mL final concentration each). Cells were incubated for 90 h. Then, Alamar Blue (20 uL/well) (Invitrogen, Cat DAL1100) was added for 6 h, and the plates were read with a fluorescence microplate reader at 546/580 nm (excitation/emission). For PBMC proliferation, cells were plated and activated as above but incubated for only 16 h prior to addition of Alamar Blue. Plates were read after 6 h.

Structure (SMILES)	AC50	outcome
Oc1c(Cl)cc(Cl)cc1Sc1cc(Cl)cc(Cl)c1O	29.1 µM (active) and 30 µM (active)	
Cc1cccc2c1ccc1ccccc12		inactive
CCCCC=O		inactive
O=C1c2ccc(O)c(O)c2C(=O)c2c(O)ccc(O)c21		inactive
CC1=NN(c2ccccc2)C(=O)C1		inactive
Cc1ccc(C(=O)c2ccccc2)cc1		inactive
OCC(F)(F)C(F)(F)C(F)(F)C(F)(F)C(F)(F)C(F)(F)C(F)(F)C(F)(F)C(F)(F)C(F)(F)C(F)(F)F	115 nM (active) and 64.1 nM (active)	
O=C(O)CCC(F)(F)C(F)(F)C(F)(F)C(F)(F)C(F)(F)C(F)(F)F		inactive
CCCCCCCCCCCCOS(=O)(=O)O		inactive
CCCCCCCCCCCCCCC		inactive
OCC(CO)(CBr)CBr		inactive
O=C(NO)c1ccccc1		inactive
Oc1ccc(Cc2ccccc2O)cc1		inactive
CN(C)CCOC(c1ccccc1)c1ccccc1		inactive
CCOC(=O)CN[C@@H](C(=O)N1CC[C@H]1C(=O)NCc1ccc(/C(N)=N/O)cc1)C1CCCCC1		inactive
COc1cccc(O)c1		inactive
O=P(O)(O)CCC(F)(F)C(F)(F)C(F)(F)C(F)(F)C(F)(F)C(F)(F)F		inactive
C=COC(=O)C(C)(C)CCCCCC	36.8 µM (active)	
O=P(O)(O)CCC(F)(F)C(F)(F)C(F)(F)C(F)(F)C(F)(F)C(F)(F)C(F)(F)C(F)(F)F		inactive
CN(CCO)S(=O)(=O)C(F)(F)C(F)(F)C(F)(F)C(F)(F)C(F)(F)C(F)(F)C(F)(F)C(F)(F)F		inactive

Structure (SMILES)	AC50	outcome
Cc1ccc(N=Nc2c(O)ccc3ccccc23)c(C)c1	4.15 µM (active)	
C=CC(=C)CC/C=C(\C)CCC=C(C)C		inactive
CCCCCCCCCCCCCCCCCC[N+](C)(C)Cc1ccccc1	0.919 µM (active)	
O=S(=O)(O)C(F)(F)C(F)(F)C(F)(F)C(F)(F)C(F)(F)C(F)(F)C(F)(F)C(F)(F)C(F)(F)C(F)(F)F		inactive
Oc1cc2ccccc2cc1O		inactive
CN(Cc1cnc2nc(N)nc(N)c2n1)c1ccc(C(=O)N[C@@H](CCC(=O)O)C(=O)O)cc1		inactive
O=C(c1ccccc1)c1ccccc1		inactive
O=C(CC(=O)C(F)(F)C(F)(F)C(F)(F)F)c1cccs1	44.8 µM (active) and 43.6 µM (active)	
O=C1NS(=O)(=O)c2ccccc21		inactive
C[C@]12CC[C@@H]3c4ccc(O)cc4CC[C@H]3[C@@H]1C[C@@H](O)[C@@H]2O		inactive
CC(C)(C)c1ccc(O)c(O)c1	3.06 µM (active)	
O=C(CCCN1CCC(O)(c2ccc(Cl)cc2)CC1)c1ccc(F)cc1		inactive
CC(=O)Nc1ccc(O)cc1		inactive
CC[N+](CC)(CC)Cc1ccccc1		inactive
CCCCC(CC)C(=O)O (stereo not given)		inactive
CCCCCc1ccc(O)cc1	13.5 µM (active)	
CCC(C)c1ccccc1O (stereo not given)		inactive
Clc1ccc(Nc2nnc(Cc3ccncc3)c3ccccc23)cc1		inactive
CN(C)c1ccc(C(=C2C=CC(=[N+](C)C)C=C2)c2ccccc2)cc1	0.481 µM (active)	
NC(=NCCCCCCN=C(N)/N=C(\N)Nc1ccc(Cl)cc1)/N=C(\N)Nc1ccc(Cl)cc1	7.06 µM (active)	
